Bioassay records: PubChem, National Center for Advancing Translational Sciences (NCATS)
HP1b binding inh: inhibitors of HP1-beta chromodomain binding to methylated histone tails; 390,000 compounds, 0.56% hits; Potency, µM (top dose mostly 114 µM), for the others: at the top dose activity change, negative = inhibition, usual class: inhibitors; P83916; AID 540317; AlphaScreen HP1-beta / biotin-H3K9me3 peptide binding; further: nearly all actives have a fitted effect of over 70% in size
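AlphaScreen: HP1-beta (50 nM) preformed 30 min with biotin-H3(1-18)K9me3 peptide (50 nM) in PBS pH 7.4, 0.01% Tween-20. Compound added for 30 min at RT, then streptavidin donor/nickel chelate acceptor beads (10 ug/mL) for 30 min.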
JMJD2A Tudor: inhibitors of human JMJD2A Tudor domain. AlphaScreen JMJD2A-Tudor / H3K4me3 peptide binding. Potency, µM (series often up to 114 µM), for the others: top-dose activity change, negative = inhibition, actives largely listed as inhibitors. 390,000 compounds, 4.4% hits. O75164; further: on the % scale 0 is the no-effect control and ±100 the full control effect; nearly all actives have a fitted effect of over 50% in size
G9a inh: G9a (human) methyltransferase inhibition. Q96KQ7. 350,000 compounds, 8.8% hits. AID 504332. Potency, µM (doses to about 102 µM), inactives show at the top dose activity, negative = inhibition, hits mostly inhibitors. G9a H3K9 monomethylation, AlphaScreen, 2 h; further: on the % scale 0 is the no-effect control and ±100 the full control effect; nearly all actives have a fitted effect of over 75% in size
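Enzyme 20 nM + cpd, 15 min RT; add b-H3K9 pep 500 nM / SAM 20 uM; 2 h RT; anti-H3K9me1 Ab 0.5 ug/mL + SA donor / anti-rabbit acceptor beads 20 ug/mL each, 10 min; AlphaScreen read.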
Sfp inh: inhibitors of Bacillus subtilis Sfp phosphopantetheinyl transferase; Q9F4F7; Biochemical Sfp PPTase activity, qHTS; Potency, µM, for inactives: largest response in the series, negative = inhibition, most hits filed as inhibitors; 310,000 compounds, 3.5% hits;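 further: the enzyme is Sfp with the accession as filed and its product quenches rhodamine fluorescence; 0% = enzyme reaction without inhibitor and -100% = no enzyme wells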
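Sfp 15 nM + cpd, 15 min RT; start w/ rhodamine-CoA 5 uM, BHQ-2-YbbR 12.5 uM (final); 50 mM Hepes pH 7.6, 10 mM MgCl2, 0.01% NP-40, 0.01% BSA; read 525/598 nm at 0 and 30 min.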
L3MBTL1 inh: blocks human L3MBTL1. Q9Y468. AID 485360. AlphaScreen L3MBTL1–H3K9me1 peptide binding. 230,000 compounds, 0.66% hits. Potency, µM (series often up to 57.1 µM), without a hit: top-dose activity, negative = inhibition, usual class: inhibitors; further: on the % scale 0 is the no-effect control and ±100 the full control effect; nearly all actives have a fitted effect of over 60% in size
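AlphaScreen proximity signal between nickel-chelate acceptor and streptavidin donor beads (final 10 ug/mL) reports binding of 50 nM L3MBTL1 to 75 nM biotin-H3 K9me1 peptide; complex incubated with compounds 30 min at room temperature; cefsulodin titration as control.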
BAZ2B inh: inhibitors of human BAZ2B bromodomain; Q9UIF8; 360,000 compounds, 4.4% hits; Potency, µM (top dose mostly 114 µM), for inactives: at the top dose activity change, negative = inhibition, hits mostly inhibitors; AlphaScreen BAZ2B-H3K14Ac peptide displacement; further: on the % scale 0 is the no-effect control and ±100 the full control effect; nearly all actives have a fitted effect of over 60% in size
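Multi-concentration screen (max 110 uM) measuring displacement of acetylated histone H3 peptide from BAZ2B by AlphaScreen, using 50 nM protein, 50 nM peptide and 10 ug/mL streptavidin donor plus Ni-chelate acceptor beads.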
* marks the source's active call; other numbers are inactive results; ? = inconclusive; . = not tested or not shown; ! = not active in a repeat; [ ] = dose if it differs, or a comment. Sampled rows, rich in hits. Any-hit rate of the full collection: about 12%. The call rests on the fitted dose curve; in most records, active means well fitted curve in the direction sought with a large enough effect; inconclusive means small, poorly fitted or top-dose-only effect, or another doubt; inactive means no such curve, though single readings can be large; an effect the other way counts as inactive or inconclusive. Potency means the concentration at half of the fitted maximal effect.

SMILES | HP1b binding inh | JMJD2A Tudor | G9a inh | Sfp inh | L3MBTL1 inh | BAZ2B inh
Cc1ccccc1NC(=O)c1cccnc1 | 26% | 4% | . | -1% | 3% | 13%
CS(=O)(=O)Nc1cccc(-c2nccc(-n3ccnc3)n2)c1 | . | . | . | 56µM* | . | .
O=C(O)c1ccc(C2Nc3ccccc3-c3nnc(SCc4ccc(Cl)cc4)nc3O2)cc1 (stereo not given) | 7% | ? | -27%[59 µM] | . | . | 50µM*
c1cc[n+](CCCC[n+]2ccccc2)cc1 | 25% | -8% | . | 2% | -4% | 8%
Cc1nn(CCc2n[nH]c(=S)n2-c2ccc(F)c(Cl)c2)c(C)c1[N+](=O)[O-] | 9% | -23% | ? | -16% | -1% | -6%
OCCN1CCN(c2nc(N3CCCCC3)nc(N3CCCCC3)n2)CC1 | 16% | -32% | 25%[12.7 µM] | 6% | 0% | -20%
c1ccc(-c2csc3nnc(SCc4ccc5c(c4)OCO5)n23)cc1 | -5% | 20µM* | -54%[59 µM] | 21% | 12% | -30%
C[C@H](NC(=O)[C@@H]1Cc2ccccc2CN1)C(=O)NC1CCCC1 | 35% | -5% | 79µM* | 6% | . | -38%
N#C/C(=C/c1ccncc1)c1nc2ccccc2s1 | 19% | -17% | -42%[59 µM] | -13% | -4% | ?
COc1ccc(C2Nc3ccccc3C(=O)N2Cc2ccco2)cc1OC (stereo not given) | ? | -20%[57.1 µM] | . | . | . | .
CCC(C)[C@@H](NC(=O)OC(C)(C)C)c1nnc(S(=O)(=O)Cc2cccc(C)c2)o1 (stereo not given in full) | 61% | -14% | ? | 25µM* | 4% | 2%
C=CCn1c(Cc2ccccc2)nnc1SCc1nc2ccccc2c(=O)[nH]1 | 55% | -4% | 50µM* | -20% | 9% | 3%
CCc1nn(CC(=O)NCCCN2CCOCC2)c(=O)c2cc3sccc3n12 | 40% | 7% | 12% | 17% | . | -13%
Cc1nc2scc(-c3cccs3)c2c(=O)[nH]1 | -5% | -19% | ? | 45µM* | . | 6%
CC1=NS(=O)(=O)c2cc(Cl)ccc2N1 | 25% | -6% | 2.8µM*! | 21% | 0% | 5%
COc1ccc(C)cc1NC(=O)C1COc2ccccc2C1 (stereo not given) | 25%[57 µM] | 8.9µM* | -5%[59 µM] | . | . | 5%
COC(=O)c1cc(CNC(=O)c2sccc2-c2ccccc2)ccc1OC | 27% | 13% | . | -1% | . | 4%
CCOc1ccc(C(C)=O)cc1N1C(=O)C2C3C=CC(C3=C(C)C)C2C1=O (stereo not given) | 55% | -15% | ? | 45µM* | 1% | -30%
O=[N+]([O-])c1ccc(NC2CCCC2)cc1 | -1% | -36% | -6%[59 µM] | 4% | -5% | -29%
CCc1ccc2nc(N(Cc3cccnc3)C(=O)c3cccs3)sc2c1 | 26% | -8% | 7%[59 µM] | . | . | -5%
Cc1cc(=O)oc(C)c1C(=O)Nc1c(C)n(C)n(-c2ccccc2)c1=O | 30% | -6% | 1% | 21% | 2% | -4%[57.1 µM]
CC1Cc2ccccc2N1Cc1ccc([N+](=O)[O-])cc1 (stereo not given) | 32µM* | 45µM* | 40µM* | -16% | . | 35µM*
CC(=O)NC(CCS(C)(=O)=O)C(=O)Nc1ccccc1 (stereo not given) | 16% | -19% | -7%[59 µM] | 16% | 1% | -4%
N#Cc1nc(Cc2ccccc2)oc1N1CCCC1 | -8% | -33% | . | -9% | -10% | ?
COC(=O)c1ccc(CN2[C@@H]3C[C@@H](O)CC[C@@H]3C[C@H]2C(=O)OC)cc1 | . | . | . | 2% | . | .
SMILES | HP1b binding inh | JMJD2A Tudor | G9a inh | Sfp inh | L3MBTL1 inh | BAZ2B inh
COc1ccc(C)cc1S(=O)(=O)NCC(c1ccc(N(C)C)cc1)N1CCc2ccccc21 (stereo not given) | ? | 14µM* | 10µM* | . | . | 10µM*
O=C(/C=C/c1ccco1)Nc1nc(-c2ccc(F)c(F)c2)cs1 | 16% | -5% | . | 22µM* | 8% | -4%
Cc1ccc(S(=O)(=O)N2CCOCC2)cc1NC(=O)CSc1nc(N)cc(N)n1 | 19% | -11% | -24% | . | -7% | 1%
CCOC(=O)C1CCN(Cc2ccccc2C)CC1 | 17% | -5% | ? | 13% | . | 56µM*
O=C1NC(=S)NC1=Cc1ccco1 | 35µM* | 22µM* | . | . | . | .
O=C(Nc1nnc(C2=COCCO2)o1)c1cccc(Br)c1 | 35% | -3% | 45% | 15% | . | 71µM*
O=C(N/N=C/c1ccc2c(c1)OCO2)c1ccc2c(c1)OCCO2 | 28% | -12% | 5%[59 µM] | 0% | -4% | 1%
COCCn1c(N)c(N(Cc2ccccc2)C(=O)c2oc3ccccc3c2C)c(=O)[nH]c1=O | 49% | -3% | -2%[59 µM] | 7% | . | ?
Cc1cc2ccccn2c1C(=O)c1ccccc1Br | 17% | -13% | ? | 7% | . | -18%
Cc1cccc[n+]1CC(=O)Nc1ccccc1 | 9% | -17% | 6% | 24% | 0% | -3%
N#Cc1c(-c2cccnc2)cc(-c2ccccc2)nc1N | 58% | 16% | . | -1% | 16% | 1%
Cc1[nH]c2ccccc2c1C(c1ccccn1)c1c(C)[nH]c2ccccc12 | -4% | -25% | 28µM* | 40µM* | . | 35µM*
CC(=O)N(Cc1ccccn1)Cc1ccco1 | 23% | 30% | . | -19% | 6% | 0%
Cc1ccc(NNC(=S)Nc2ccc(C(C)C)cc2)c(C)c1 | 22µM* | 14µM* | 11µM* | -9% | ? | 35µM*
COc1cc(OC)c2ccc(=O)oc2c1C(CCN1CCOCC1)c1ccc(N(C)C)cc1 (stereo not given) | . | . | 28µM* | -3% | . | .
CCCCCNC(=O)C(=O)C1C(=O)Nc2ccccc21 (stereo not given) | 51% | ? | . | 9% | . | 79µM*
COc1c(OC2OC(C(=O)O)C(O)C(O)C2O)cc(O)c2c(=O)cc(-c3ccccc3)oc12 (stereo not given) | 17% | ? | -22% | 40µM* | -15% | -3%
CC(C)CN(C(=O)COC(=O)Cc1cccc2ccccc12)c1c(N)n(Cc2ccccc2)c(=O)[nH]c1=O | 23% | -1% | -5% | . | 6% | -2%
COCCn1cnnc1SCC(=O)Nc1sc2c(c1C#N)CCC2 | 10% | -21% | 14%[2.33 µM] | . | -11% | -4%
COC(=O)c1sccc1N/C=C(\C#N)S(=O)(=O)C(C)(C)C | -1% | 79µM* | -2% | 18% | -1% | -5%
O=C(/C=C/c1ccccc1Cl)c1cccnc1 | 22% | -19% | 35µM* | 32µM* | . | -7%
CCCOc1cccc(C(=O)NCCNC(=O)c2ccc(C)nc2)c1 | -5% | -13% | 19% | 17% | . | 0%
CS(=O)(=O)c1ccc(C(=O)Nc2ccc(N3CCCC3)cc2)c(Cl)c1 | -10% | -17% | 10µM* | 2% | -20% | -12%
